Screen size: about 16,000 compounds; about 5,700 (36%) were called active. Not shown: some 24% with an inconclusive outcome. Calls follow the shape of the dose curve; as a rule, active = well fitted curve in the direction sought with a large enough effect; inconclusive = small, poorly fitted or top-dose-only effect, or effect the other way; inactive = no such curve, though single readings can be large or run the other way. The list shows a part of the results.
target: Cytochrome P450 1A2 (Homo sapiens) (UniProt P05177); test: Cytochrome panel assay with activity outcomes; conditions: recombinant CYP, pro-luciferin dealkylation, luminescence, p450-cyp1a2; series mostly up to 57.1 µM; activity, negative = inhibition: at the top concentration
Sequence (P05177 whole entry, looked up): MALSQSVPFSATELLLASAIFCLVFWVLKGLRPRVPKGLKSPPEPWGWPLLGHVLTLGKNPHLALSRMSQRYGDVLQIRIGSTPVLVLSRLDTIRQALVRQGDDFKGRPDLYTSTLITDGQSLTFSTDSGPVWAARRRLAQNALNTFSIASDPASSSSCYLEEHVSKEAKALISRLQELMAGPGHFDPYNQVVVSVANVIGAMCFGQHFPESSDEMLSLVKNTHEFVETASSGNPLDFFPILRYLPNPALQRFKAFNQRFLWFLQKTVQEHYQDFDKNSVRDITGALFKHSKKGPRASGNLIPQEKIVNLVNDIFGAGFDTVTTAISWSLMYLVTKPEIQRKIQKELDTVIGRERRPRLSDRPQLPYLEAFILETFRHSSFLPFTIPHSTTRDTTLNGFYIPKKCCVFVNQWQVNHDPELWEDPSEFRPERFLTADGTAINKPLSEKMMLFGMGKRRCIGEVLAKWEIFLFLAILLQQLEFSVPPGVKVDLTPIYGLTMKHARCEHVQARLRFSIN
Protocol: The P450 gene superfamily is involved in the metabolism and clearance of xenobiotics. This assay used various human CYP P450 isozymes to measure the dealkylation of various pro-luciferin substrates to luciferin. The luciferin is then measured by luminescence after the addition of a luciferase detection reagent. Pro-luciferin substrate concentration in the assay was equal to its KM for its CYP P450 isozyme. Inhibitors and some substrates limit the production of luciferin, and decrease measured luminescence.
NCGC Assay Protocol Summary:
1, Reagent, 2 uL, Isozyme and Pro-Luciferin
2, Library compounds, 23 nl, 40 uM to 0.24 nM dilution series
3, Controls, 23 nl, Isozyme specific inhibitor
4, Reagent, 2 uL, NADPH regeneration solution
5, Incubation time, 60 min, Isozyme specific temperature
6, Reagent, 4ul, Detection reagent
7, Incubation time, 20 min, Isozyme specific temperature
8, Detection, 1 sec, ViewLux luminescent read
The luciferase-based P450-GloTM Screening Systems were obtained from Promega (Madison, WI) for CYP 1A2 (V9770), CYP 2C9 (V9790), CYP2 C19 (V9880), CYP 2D6 (V9890), and CYP 3A4 Luciferin-PPXE (V9910) and were adapted for 1,536-well microplates and an automated protocol. The control compounds furafylline for 1A2 (F124), sulfaphenazole for CYP 2C9 (S0758), ketoconazole for CYP 2C19 (K1003), quinidine for 2D6 (Q3625), and ketoconazole for 3A4 (K1003) were purchased from Sigma Aldrich (St. Louis, MO). Recombinant P450 enzymes were obtained from baculovirus constructs expressed in insect cells (BD/Gentest).
Medium-binding white solid Kalypsys plates used. Mixtures kept on ice. 1A2: 10 nM 1A2, 100 uM Luc-ME, 100 mM KPO4; 2C9: 10 nM 2C9, 100 uM Luc-H, 25 mM KPO4; 2C19: 5 nM 2C19, 10 uM Luc-H EGE, 50 mM KPO4; 2D6: 5 nM 2D6, 30 uM Luc-ME EGE, 100 mM KPO4; 3A4: 10 nM, 25 uM Luc-PPXE. All amounts are reflected in their final concentration, working concentration is 2x.
NADPH regeneration solution: 1.3 mM NADP+, 3.3 mM glucose-6-phosphate, 3.3 mM MgCl2, 0.4 U/mL glucose-6-phosphate dehydrogenase for all isozymes, 200 mM KPO4 for 3A4. Mixture prepared at RT but kept on ice during automated run.
RT incubation in auxilliary plate hotel for 1A2, 2D6, and 3A4; 37C for 2C9 and 2C19.
Keywords: P450, CYP1A2, CYP2C19, CYP2C9, CYP2D6, CYP3A4, Luciferase, MLSMR, MLSCN, NIH Roadmap, qHTS, NCGC
% is scaled to controls: 0 for no effect and ±100 for the full control effect.

| SMILES | AC50 | activity, negative = inhibition |
| --- | --- | --- |
| COc1ccc(-c2nc(-c3cccc(C)c3)nc(N3CCN(C)CC3)c2C#N)cc1 |  | -22.7% (inactive) |
| Cc1ccc(S(=O)(=O)n2c3ccccc3c3nnc(C(=O)c4ccccc4)nc32)cc1 |  | -2.9% [at 11.4 µM] (inactive) |
| Cn1c(SC2=CS(=O)(=O)c3ccccc32)nc2ccccc21 | 6310 nM (active) |  |
| C=C1CCO[C@@]2([C@H](O)[C@@](C)(O)CO)NC(=O)[C@]1(O)NC2=O |  | -3.99% [at 2.29 µM] (inactive) |
| CCc1ccc(CSc2nccn2-c2ccccc2)cc1 | 1260 nM (active) |  |
| O=C1C(Cc2ccccc2)C(c2ccccc2)N1c1ccccc1 (stereo not given) | 5010 nM (active) |  |
| CN(C)Cc1ccc(O)c(CN(C)C)n1 |  | -8.37% [at 11.4 µM] (inactive) |
| Cc1ccccc1-c1cncnc1NCc1cccs1 | 3160 nM (active) |  |
| COc1ccc2[nH]cc(CCNc3ccnc(-c4ccccc4C)n3)c2c1 | 316 nM (active) |  |
| CCCc1cc(=O)oc2cc(OCc3nn[nH]n3)ccc12 | 12600 nM (active) |  |
| Cc1ccc(OC(=O)c2oc3ccc(F)cc3c2C)c(C)c1 | 2510 nM (active) |  |
| CC(=O)N1CCC2(CC1)CN(c1ccccc1)C2 |  | -1.03% (inactive) |
| NCCNC(=S)S |  | -13.2% [at 2.29 µM] (inactive) |
| Cc1ccc(Oc2nc(-c3ccccc3)ncc2S(C)(=O)=O)cc1 | 2820 nM (active) |  |
| CN(C)c1ccnc(Oc2ccc(Cl)cc2)c1C#N | 2510 nM (active) |  |
| COC(=O)c1ccc(NC(=O)c2cc3sccc3n2C)cc1 | 8910 nM (active) |  |
| CCNC(=S)N1CCC(NC(=O)C2CCCCC2)CC1 |  | 35.3% (inactive) |
| COC(=O)C1=C(C)OC(N)=C(C#N)C1c1cc(OC)ccc1OC (stereo not given) | 15800 nM (active) |  |
| C/C(=C\C1CCCCC1)C(NC(=O)c1ccc(C(F)(F)F)cc1)c1ccc(-c2ccccc2)cc1 (stereo not given) |  | 4.8% (inactive) |
| Cc1cccc(OCCCCCn2ccnc2)c1 | 282 nM (active) |  |
| COc1cccc(N=c2oc3c(C)ncc(CO)c3cc2C(N)=O)c1 | 4470 nM (active) |  |
| C/C(CCN1CCCCc2nc(C)c(C)cc21)=N\OC[C@@H](O)[C@@H]1O[C@@H]2OC(C)(C)O[C@@H]2[C@H]1O |  | -3.55% [at 11.4 µM] (inactive) |

| SMILES | AC50 | activity, negative = inhibition |
| --- | --- | --- |
| O=C1OC(OC2CCCCC2)(c2ccccc2)c2ccccc21 (stereo not given) |  | -10.7% (inactive) |
| CCOc1cc2[nH]c(=O)n(CCC(=O)NCc3ccc(OC)cc3)c(=O)c2cc1OCC |  | -12.3% (inactive) |
| CS(=O)(=O)Nc1c(O)ccc2c1CCC[C@H]2C1=NCCN1 |  | -8.28% (inactive) |
| CCS(=O)(=O)Nc1ccc(C2=NN(C(=O)c3ccco3)C(c3ccc(C)cc3)C2)cc1 (stereo not given) |  | -4.87% (inactive) |
| CSc1n[nH]c(-c2sccc2OCc2ccc(C)cc2)n1 | 1410 nM (active) |  |
| CCOC(=O)c1ccc(S(=O)(=O)Nc2ccc3cn[nH]c3c2)cc1 | 5010 nM (active) |  |
| COC(=O)[C@H](N)Cc1ccc(Cl)cc1 | 3160 nM (active) |  |
| Cc1ccc(CNC(=O)CCc2c(C)nc3ncnn3c2C)cc1 |  | -10.8% (inactive) |
| CCSC1=C(C#N)C2(CCCCC2)C(C#N)=C(N)N1 | 12600 nM (active) |  |
| COc1ccc(/C=N/NC(=O)CCc2ccccc2)cc1O | 25100 nM (active) |  |
| C=CCNC(=S)N1CCN(c2ncc3c(=O)c(C(=O)O)cn(CC)c3n2)CC1 |  | -12.9% (inactive) |
| CN(CCc1ccccn1)Cc1ccc(Cl)cc1Cl | 7080 nM (active) |  |
| CC(=O)c1cccc(NC(=O)CCC2CCCC2)c1 | 3550 nM (active) |  |
| CCN(Cc1ccncc1)C(=O)[C@@H](CO)c1ccccc1 | 15800 nM (active) |  |
| CC1(C)O[C@@H]2O[C@H]([C@@H]3COC(C)(C)O3)[C@H](N)[C@H]2O1 |  | 8.69% [at 2.29 µM] (inactive) |
| COC(=O)C(NC(=O)c1ccc(F)cc1)(Nc1ncc(S(=O)(=O)c2ccc([N+](=O)[O-])cc2)s1)C(F)(F)F (stereo not given) |  | -16.5% (inactive) |
| Cc1cc(C)c(NC(=O)CS(=O)CC(=O)NCCCc2ccccc2)c(C)c1 (stereo not given) |  | 0.118% (inactive) |
| O=C(Nc1ccccc1N1CCN(C(=O)c2ccccc2)CC1)c1cc(Br)ccc1Cl |  | -20.8% (inactive) |
| NCC1CCC(C(=O)O)CC1 (stereo not given) |  | -3.69% [at 25.6 µM] (inactive) |
| O=C(N/N=C/c1ccco1)/C(=C/c1cccc([N+](=O)[O-])c1)NC(=O)c1ccccc1 |  | 12.9% (inactive) |
| Cc1ccc(NC(=O)NCCCc2ccccc2)cc1 | 3550 nM (active) |  |
| Cc1cc(CN2CCCCC2)c(O)c(CN2CCCCC2)c1 |  | -18.8% [at 2.29 µM] (inactive) |

| SMILES | AC50 | activity, negative = inhibition |
| --- | --- | --- |
| COCCn1c(=O)c(-c2ccccc2)nc2cncnc21 | 794 nM (active) |  |
| COc1ccccc1CCn1c(=O)c(-c2ccc(F)c(F)c2)nc2cncnc21 | 2000 nM (active) |  |
| O=C1C=C(c2cccs2)CC(c2cccs2)C1n1cnc([N+](=O)[O-])c1 (stereo not given) | 3160 nM (active) |  |
| CC(CC(=O)O)(CC(=O)O)c1ccccc1 |  | -0.666% [at 11.4 µM] (inactive) |
| Cc1cc(C)n(-c2ccc(Cl)c(C(=O)O)n2)n1 |  | -1.29% (inactive) |
| CC(c1ccc(Cl)cc1)n1c(-c2ccc3ccccc3n2)n[nH]c1=S (stereo not given) | 11200 nM (active) |  |
| COc1ccc(S(=O)(=O)N2CCCCCC2)cc1N(C)S(=O)(=O)c1ccc(Cl)cc1 |  | -1.31% (inactive) |
| CCNc1ncc2nc(-c3ccc(OC)cc3)c(=O)n(-c3ccc(OC)cc3)c2n1 |  | -17.8% (inactive) |
| O=C(OC1CCN(c2ccc([N+](=O)[O-])cc2)CC1)c1ccccc1 |  | -6.58% (inactive) |
| C1CCC(N=C(NC23CC4CC(CC(C4)C2)C3)N2CCOCC2)CC1 |  | -10.6% (inactive) |
| O=C(O)Cc1c(O)ccc2ccccc12 |  | -9.69% [at 11.4 µM] (inactive) |
| OCCN(CO)CO |  | -9.46% [at 11.4 µM] (inactive) |
| COc1cccc(-c2ccc3ncnc(NCCNC(C)=O)c3c2)c1 | 3160 nM (active) |  |
| CCOC(=O)Cc1csc(NC(=O)c2sc3nc4ccc(CC)cc4cc3c2N)n1 |  | -23.8% (inactive) |
| CCOC(=O)COc1c(OC)cc(Cl)cc1C1Nc2ccccc2C(=O)N1c1ccc(F)cc1 (stereo not given) |  | -13.9% (inactive) |
| C=C(Br)CN(C)CC(=C)Br |  | -4.98% [at 11.4 µM] (inactive) |
| COc1cc2c(cc1OC)[C@H](c1ccccc1)CN(C)CC2 |  | -1.36% (inactive) |
| CC(=O)c1nnn(-c2nc(N)nc(N(c3ccccc3)c3ccccc3)n2)c1C | 22400 nM (active) |  |
| O=C1C[C@@H](O)[C@@H](O)[C@@H]2[C@H]3C(=O)N(c4ccc(F)cc4F)C(=O)[C@@H]3CC[C@H]12 |  | 8.95% [at 11.4 µM] (inactive) |
| N[C@H](Cn1ccc(=O)n(Cc2ccccc2C(=O)O)c1=O)C(=O)O |  | -7.78% (inactive) |
| O=C(O)[C@H]([C@H]1NCCS1)N1Cc2ccccc2C1 |  | -13.4% [at 2.29 µM] (inactive) |

Source: PubChem BioAssay AID1851 (National Center for Advancing Translational Sciences (NCATS), 2009)
